Holding throughout (details): mRNA level, 48 h; actives raise or lower the signal
Read-out in experiment [1]: Tumor necrosis factor receptor superfamily member 6 (Homo sapiens) (UniProt P25445)
Kind of experiment: LTEA_HepaRG_FAS: Life Technologies and Expression Analysis (LTEA) Assay for Fas cell surface death receptor (FAS) using HepaRG (AID 2283447). A digest of the protocol: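 FAS transcript level was measured by TaqMan qRT-PCR against three housekeeping genes after 48 h chemical exposure. Cells were HepaRG, 0.5% DMSO vehicle, with a top concentration of 100 uM and half-log dilutions over eight points, in duplicate.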

Read-out in experiment [2]: Fatty acid synthase (Homo sapiens) (UniProt P49327)
Kind of experiment: LTEA_HepaRG_FASN: Life Technologies and Expression Analysis (LTEA) Assay for Fatty Acid Synthase (FASN) using HepaRG (AID 2283448). A digest of the protocol:
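Transcript-level assay: HepaRG liver cells are treated for 48 h across an eight-point range topping at 100 uM, and FASN mRNA, normalized to three housekeeping genes, is compared with DMSO controls in both directions.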

Read-out in experiment [3]: Cyclin D2 (CCND2), CCND2 (gene 894)
As to the kind of experiment: LTEA_HepaRG_CCND2: Life Technologies and Expression Analysis (LTEA) Assay for Cyclin D2 (CCND2) using HepaRG (AID 2283449). A digest of the protocol:
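Read-out is CCND2 mRNA level measured by qRT-PCR in human HepaRG liver cells and normalised to three housekeeping genes. Chemicals were applied for 48 h at up to 100 uM, with gain or loss fitted relative to 0.5% DMSO.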

Read-out in experiment [4]: Cyclin Dependent Kinase Inhibitor 1A (CDKN1A), CDKN1A (gene 1026)
As to the kind of experiment: LTEA_HepaRG_CDKN1A: Life Technologies and Expression Analysis (LTEA) Assay for Cyclin Dependent Kinase Inhibitor 1A (CDKN1A) using HepaRG (AID 2283450). A digest of the protocol: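 Differentiated HepaRG cells in serum-free induction medium, exposed 48 h in duplicate to eight half-log concentrations up to 100 uM in 0.5% DMSO. mRNA measured by TaqMan qRT-PCR, normalized to ACTB, GAPDH, POLR2A; bidirectional fit versus DMSO.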

Read-out in experiment [5]: catalase (CAT), CAT (gene 847)
As to the kind of experiment: LTEA_HepaRG_CAT: Life Technologies and Expression Analysis (LTEA) Assay for catalase (CAT) using HepaRG (AID 2283452).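 As to AC50: TaqMan qRT-PCR signal normalized to ACTB GAPDH and POLR2A housekeeping genes.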 A digest of the protocol:
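Expression of CAT was quantified by TaqMan qRT-PCR with ACTB/GAPDH/POLR2A normalization after 48 h chemical exposure of HepaRG. Eight-point half-log series, top 100 uM, in 0.5% DMSO; gain or loss fitted against vehicle.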

Read-out in experiment [6]: flavin-containing dimethylaniline monooxygenases 3 (FMO3), FMO3 (gene 2328)
Kind of experiment: LTEA_HepaRG_FMO3: Life Technologies and Expression Analysis (LTEA) Assay for flavin-containing dimethylaniline monooxygenases 3 (FMO3) using HepaRG (AID 2283453).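 As to AC50: FMO3 transcript by TaqMan qRT-PCR normalized to ACTB GAPDH and POLR2A.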 A digest of the protocol:
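HepaRG, 48 h exposure, 8-pt half-log series from 100 uM, 0.5% DMSO vehicle, duplicates; FMO3 transcript by Fluidigm TaqMan qRT-PCR, housekeeping-normalized; gain/loss fit vs DMSO.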

Read-out in experiment [7]: Cytochrome P450 (CYP1A1), CYP1A1 (gene 1543)
As to the kind of experiment: LTEA_HepaRG_CYP1A1: Life Technologies and Expression Analysis (LTEA) Assay for Cytochrome P450 (CYP1A1) using HepaRG (AID 2283454). A digest of the protocol: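 Differentiated human HepaRG cells, after 48 h plating, exposed in duplicate for 48 h in serum-free induction medium to 8 half-log concentrations up to 100 uM in 0.5% DMSO. CYP1A1 mRNA by qRT-PCR, normalized to ACTB/GAPDH/POLR2A; bidirectional fit versus DMSO.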

Read-out in experiment [8]: CFLAR gene, CFLAR (gene 8837)
Kind of experiment: LTEA_HepaRG_CFLAR: Life Technologies and Expression Analysis (LTEA) Assay for CFLAR gene using HepaRG (AID 2283455). A digest of the protocol: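 HepaRG, 48 h exposure, 8-pt conc-response (100 uM top, half-log), 0.5% DMSO vehicle, duplicates. CFLAR expression by qRT-PCR; ACTB/GAPDH/POLR2A normalization; gain or loss fit vs DMSO baseline.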

Read-out in experiment [9]: Forkhead box O1 (FOXO1), FOXO1 (gene 2308)
As to the kind of experiment: LTEA_HepaRG_FOXO1: Life Technologies and Expression Analysis (LTEA) Assay for Forkhead box O1 (FOXO1) using HepaRG (AID 2283456). A digest of the protocol:
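Readout is FOXO1 transcript level by multiplexed qRT-PCR against three housekeeping genes, curve-fitted in both directions relative to 0.5% DMSO vehicle. Human HepaRG cultures received chemicals for 48 h, up to 100 uM in half-log steps.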

Read-out in experiment [10]: growth arrest and DNA damage 45 (GADD45A), GADD45A (gene 1647)
As to the kind of experiment: LTEA_HepaRG_GADD45A: Life Technologies and Expression Analysis (LTEA) Assay for growth arrest and DNA damage 45 (GADD45A) using HepaRG (AID 2283458). In outline: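 Human HepaRG liver cells are treated in duplicate for 48 h with chemicals in 0.5% DMSO, highest concentration 100 uM. Expression is read by qRT-PCR and analyzed in both directions against vehicle.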

Read-out in experiment [11]: ABC Transporter (ABCB1), ABCB1 (gene 5243)
Kind of experiment: LTEA_HepaRG_ABCB1: Life Technologies and Expression Analysis (LTEA) Assay for ABC Transporter (ABCB1) using HepaRG (AID 2283460). In outline: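 Expression of ABCB1 was quantified by qRT-PCR against three housekeeping genes after human HepaRG cultures received test chemicals for 48 hours. Concentrations spanned eight half-log steps topping at 100 uM in 0.5% DMSO; gain or loss of signal was fitted relative to vehicle.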

Read-out in experiment [12]: growth arrest and DNA damage 45 (GADD45B), GADD45B (gene 4616)
As to the kind of experiment: LTEA_HepaRG_GADD45B: Life Technologies and Expression Analysis (LTEA) Assay for growth arrest and DNA damage 45 (GADD45B) using HepaRG (AID 2283461). A digest of the protocol: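 Differentiated human HepaRG cells in serum-free induction medium exposed 48 h in duplicate to eight concentrations, top 100 uM, half-log steps, 0.5% DMSO. GADD45B mRNA by TaqMan qRT-PCR, normalized to ACTB, GAPDH, POLR2A; bidirectional fit versus DMSO.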

Read-out in experiment [13]: ABC Transporter (ABCC3), ABCC3 (gene 8714)
As to the kind of experiment: LTEA_HepaRG_ABCC3: Life Technologies and Expression Analysis (LTEA) Assay for ABC Transporter (ABCC3) using HepaRG (AID 2283462). In outline:
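Differentiated human HepaRG cells exposed 48 h in serum-free induction medium, 0.5% DMSO vehicle, 8-point half-log series to 100 uM in duplicate. ABCC3 mRNA by qRT-PCR, normalised to ACTB, GAPDH, POLR2A; bidirectional fit vs DMSO.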

Read-out in experiment [14]: Broad substrate specificity ATP-binding cassette transporter ABCG2 (Homo sapiens) (UniProt Q9UNQ0)
As to the kind of experiment: LTEA_HepaRG_ABCG2: Life Technologies and Expression Analysis (LTEA) Assay for ABC Transporter (ABCG2) using HepaRG (AID 2283465). A digest of the protocol:
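Read-out is ABCG2 mRNA induction or loss quantified by qRT-PCR after 48 h chemical treatment of human HepaRG cells, normalized to three housekeeping genes. Concentrations reached 100 uM top in half-log steps; fitting was bidirectional against 0.5% DMSO.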

Read-out in experiment [15]: Cyclin D1 (CCND1), CCND1 (gene 595)
Kind of experiment: LTEA_HepaRG_CCND1: Life Technologies and Expression Analysis (LTEA) Assay for Cyclin D1 (CCND1) using HepaRG (AID 2283451). A digest of the protocol:
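Differentiated HepaRG cells exposed 48 h in serum-free induction medium to eight half-log concentrations from 100 uM top, 0.5% DMSO, duplicates. CCND1 mRNA measured by Fluidigm TaqMan qRT-PCR, normalised to ACTB, GAPDH, POLR2A; bidirectional fit.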

Read-out in experiment [16]: ABC Transporter (ABCC2), ABCC2 (gene 1244)
As to the kind of experiment: LTEA_HepaRG_ABCC2: Life Technologies and Expression Analysis (LTEA) Assay for ABC Transporter (ABCC2) using HepaRG (AID 2283464). A digest of the protocol: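 Differentiated HepaRG cells in serum-free induction medium exposed 48 h to eight half-log concentrations up to 100 uM, 0.5% DMSO, in duplicate. ABCC2 mRNA measured by qRT-PCR (TaqMan, Fluidigm), normalized to ACTB, GAPDH and POLR2A. Fitted in both directions against DMSO.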

Read-out in experiment [17]: Forkhead box O3 (FOXO3), FOXO3 (gene 2309)
Kind of experiment: LTEA_HepaRG_FOXO3: Life Technologies and Expression Analysis (LTEA) Assay for Forkhead box O3 (FOXO3) using HepaRG (AID 2283459). In outline: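 HepaRG, 48 h post-dose; 8 conc., half-log from 100 uM, 0.5% DMSO, duplicates; serum-free induction medium. Readout: FOXO3 mRNA, TaqMan qRT-PCR, housekeeping-normalized. Bidirectional curve fit vs DMSO baseline.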

Read-out in experiment [18]: ABC Transporter (ABCB11), ABCB11 (gene 8647)
As to the kind of experiment: LTEA_HepaRG_ABCB11: Life Technologies and Expression Analysis (LTEA) Assay for ABC Transporter (ABCB11) using HepaRG (AID 2283463). In outline:
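ABCB11 transcript levels are read by Fluidigm TaqMan qRT-PCR after 48 h chemical treatment of human HepaRG cells. Concentrations span 100 uM downward in half-log steps with 0.5% DMSO; gain or loss is fitted against DMSO controls.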

Calls of active or inactive are those of the source. The calls were made as follows: active = hit-call score of the fitted dose curve at least 0.9, where 1 is the maximum; inactive = score below 0.9.

As a reminder, the AC50 is the concentration at which the activity in the assay is half-maximal.

Broad substrate specificity ATP-binding cassette transporter ABCG2 (Homo sapiens), sequence (Q9UNQ0 whole entry, looked up): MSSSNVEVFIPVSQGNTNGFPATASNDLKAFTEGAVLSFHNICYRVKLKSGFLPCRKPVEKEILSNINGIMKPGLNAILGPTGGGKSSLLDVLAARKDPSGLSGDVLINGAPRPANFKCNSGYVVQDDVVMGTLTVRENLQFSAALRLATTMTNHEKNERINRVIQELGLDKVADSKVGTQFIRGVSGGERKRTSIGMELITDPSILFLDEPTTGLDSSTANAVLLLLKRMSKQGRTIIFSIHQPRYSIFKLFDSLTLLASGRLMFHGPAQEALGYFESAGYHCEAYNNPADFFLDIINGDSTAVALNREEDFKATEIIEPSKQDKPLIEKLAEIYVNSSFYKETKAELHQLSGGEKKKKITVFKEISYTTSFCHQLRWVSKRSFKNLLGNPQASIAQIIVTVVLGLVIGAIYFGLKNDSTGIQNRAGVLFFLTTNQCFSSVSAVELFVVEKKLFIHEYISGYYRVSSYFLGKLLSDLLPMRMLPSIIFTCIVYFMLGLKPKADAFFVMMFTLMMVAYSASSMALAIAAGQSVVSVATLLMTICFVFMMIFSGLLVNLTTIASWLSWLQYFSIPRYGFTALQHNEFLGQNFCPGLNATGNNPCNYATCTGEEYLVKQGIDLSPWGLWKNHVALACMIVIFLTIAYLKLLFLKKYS
Fatty acid synthase (Homo sapiens), sequence (P49327 whole entry, looked up): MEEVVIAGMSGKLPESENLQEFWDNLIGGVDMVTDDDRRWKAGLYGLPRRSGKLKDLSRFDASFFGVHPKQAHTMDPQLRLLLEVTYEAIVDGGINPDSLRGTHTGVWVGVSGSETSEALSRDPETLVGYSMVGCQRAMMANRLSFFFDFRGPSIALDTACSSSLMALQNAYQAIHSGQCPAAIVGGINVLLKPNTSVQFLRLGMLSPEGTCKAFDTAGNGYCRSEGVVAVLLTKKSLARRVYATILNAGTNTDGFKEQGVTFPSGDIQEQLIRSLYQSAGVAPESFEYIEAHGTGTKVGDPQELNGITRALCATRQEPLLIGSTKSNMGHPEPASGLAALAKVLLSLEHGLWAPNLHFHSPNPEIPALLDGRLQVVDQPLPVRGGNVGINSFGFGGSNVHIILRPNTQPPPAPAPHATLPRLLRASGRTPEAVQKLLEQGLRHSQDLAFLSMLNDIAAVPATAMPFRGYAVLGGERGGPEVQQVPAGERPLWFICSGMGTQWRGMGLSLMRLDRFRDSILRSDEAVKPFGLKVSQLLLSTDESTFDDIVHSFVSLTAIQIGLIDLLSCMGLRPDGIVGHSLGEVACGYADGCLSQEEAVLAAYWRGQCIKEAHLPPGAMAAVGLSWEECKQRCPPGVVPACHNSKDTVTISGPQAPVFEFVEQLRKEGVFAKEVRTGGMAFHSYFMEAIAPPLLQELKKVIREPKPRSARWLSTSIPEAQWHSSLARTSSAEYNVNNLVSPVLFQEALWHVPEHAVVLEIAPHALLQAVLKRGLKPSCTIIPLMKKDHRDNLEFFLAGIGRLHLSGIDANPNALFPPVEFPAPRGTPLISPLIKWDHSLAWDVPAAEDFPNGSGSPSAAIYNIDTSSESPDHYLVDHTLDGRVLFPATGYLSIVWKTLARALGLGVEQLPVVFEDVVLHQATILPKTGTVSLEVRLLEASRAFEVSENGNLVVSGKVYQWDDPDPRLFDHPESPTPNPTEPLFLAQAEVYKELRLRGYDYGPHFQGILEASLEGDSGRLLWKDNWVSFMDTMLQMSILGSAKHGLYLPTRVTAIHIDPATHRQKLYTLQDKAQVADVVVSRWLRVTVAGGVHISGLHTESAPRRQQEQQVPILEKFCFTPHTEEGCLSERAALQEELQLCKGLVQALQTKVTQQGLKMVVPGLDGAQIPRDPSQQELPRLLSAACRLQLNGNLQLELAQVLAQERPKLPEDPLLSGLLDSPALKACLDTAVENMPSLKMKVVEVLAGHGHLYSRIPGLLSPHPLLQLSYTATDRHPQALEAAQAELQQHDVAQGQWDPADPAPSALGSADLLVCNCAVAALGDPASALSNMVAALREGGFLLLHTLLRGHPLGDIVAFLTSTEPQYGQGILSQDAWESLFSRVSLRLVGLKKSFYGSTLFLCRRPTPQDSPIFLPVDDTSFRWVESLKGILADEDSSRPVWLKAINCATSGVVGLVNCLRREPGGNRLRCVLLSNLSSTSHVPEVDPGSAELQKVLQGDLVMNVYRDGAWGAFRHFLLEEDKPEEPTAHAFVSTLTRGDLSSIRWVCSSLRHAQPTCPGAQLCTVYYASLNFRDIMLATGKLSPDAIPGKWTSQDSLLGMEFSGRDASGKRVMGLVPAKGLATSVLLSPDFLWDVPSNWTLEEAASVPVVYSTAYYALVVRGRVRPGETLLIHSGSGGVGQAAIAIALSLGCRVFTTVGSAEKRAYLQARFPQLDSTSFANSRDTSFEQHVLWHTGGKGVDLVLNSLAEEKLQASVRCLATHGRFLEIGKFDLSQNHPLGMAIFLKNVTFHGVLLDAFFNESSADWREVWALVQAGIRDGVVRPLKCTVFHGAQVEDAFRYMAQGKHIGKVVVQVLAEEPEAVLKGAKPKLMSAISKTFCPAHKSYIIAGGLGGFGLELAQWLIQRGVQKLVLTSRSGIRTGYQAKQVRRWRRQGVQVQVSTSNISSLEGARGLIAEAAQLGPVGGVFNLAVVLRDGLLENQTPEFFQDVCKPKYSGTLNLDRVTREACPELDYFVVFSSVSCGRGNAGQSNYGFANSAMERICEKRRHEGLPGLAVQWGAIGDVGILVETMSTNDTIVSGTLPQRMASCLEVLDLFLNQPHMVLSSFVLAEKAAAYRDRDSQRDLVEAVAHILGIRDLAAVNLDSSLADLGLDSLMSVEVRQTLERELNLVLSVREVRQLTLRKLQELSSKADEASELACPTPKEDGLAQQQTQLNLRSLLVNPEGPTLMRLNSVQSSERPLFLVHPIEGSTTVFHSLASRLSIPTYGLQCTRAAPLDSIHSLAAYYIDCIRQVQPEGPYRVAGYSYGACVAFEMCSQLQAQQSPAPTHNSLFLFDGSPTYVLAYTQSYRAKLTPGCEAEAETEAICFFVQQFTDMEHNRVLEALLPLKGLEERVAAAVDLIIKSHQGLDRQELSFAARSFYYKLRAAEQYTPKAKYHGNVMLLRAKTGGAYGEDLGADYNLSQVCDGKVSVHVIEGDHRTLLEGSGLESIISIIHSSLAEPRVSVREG

For `CCc1c(C(=O)NN2CCCCC2)nn(-c2ccc(Cl)cc2Cl)c1-c1ccc(Br)cc1`, the AC50 in experiment [1] is 50 µM (active); in experiment [2], 82.7 µM (active); in experiment [4] it was 11.4 µM (active); in experiment [5], 41 µM (active); in experiment [6], 35.5 µM (active); in [7] it was 5.22 µM (active). Further, the AC50 in experiment [9] was 84.3 µM (active); in [10], 82.1 µM (active); in [11], 86.8 µM (active); in experiment [12], 50 µM (active); in [14], 50 µM (active). Moreover, the compound was classed as inactive in [3], in experiment [8] and in experiment [13].
As to `NCC1(Cc2noc(=O)[nH]2)CCCCC1`, the outcome in experiment [1], in experiment [2], in experiment [4], in experiment [15], in [5] and in experiment [6] was inactive. Further, the outcome in [9], in [10], in [11], in experiment [12], in experiment [13] and in experiment [16] was inactive. The outcome in [14] was inactive. Further, the concentration at half-maximal activity (AC50) in [7] was 73.3 µM (active).
As to `O=C(O)CCCCC(=O)O`, the outcome in experiment [1], in [2], in experiment [3], in experiment [4], in experiment [5] and in experiment [6] was inactive. Besides, the result in experiment [9], in experiment [10], in [17], in experiment [11], in experiment [12] and in experiment [13] was inactive. Further, in experiment [14], the outcome was inactive. For the same compound, the half-maximal activity concentration (AC50) in [7] was 73.7 µM (active).
As to `Cc1cc(=O)[nH]c(=S)[nH]1`, the compound was classed as inactive in experiment [1], in experiment [2], in [3], in experiment [4], in experiment [5] and in experiment [6]. Further, the call in [9], in [10], in experiment [17], in experiment [11], in experiment [12] and in experiment [13] was inactive. Further, in experiment [14], the compound was called inactive. Also, in [7], the AC50 is 50 µM (active).
On to `O=c1[nH]cc(F)c(=O)[nH]1`, for which the AC50 in [1] is 31.3 µM (active); in [4], 35.5 µM (active); in [5], 30.7 µM (active); in experiment [6] it was 36.3 µM (active); in [18], 64 µM (active). For the same compound, the compound was classed as inactive in experiment [2], in experiment [15], in experiment [7], in experiment [9], in experiment [10] and in experiment [17]. Moreover, the compound was called inactive in experiment [11], in [12], in experiment [13] and in [14].
Turning to `C1CCC(SSC2CCCCC2)CC1`, the compound was called inactive in experiment [1], in experiment [2], in [4], in experiment [15], in experiment [5] and in experiment [6]. The result in [9], in experiment [10], in experiment [11], in experiment [12], in experiment [13] and in experiment [18] was inactive. The result in experiment [16] and in [14] was inactive. Besides, the AC50 in experiment [7] is 50 µM (active).
In the case of `CCCCCCC(=O)OCC`, the outcome in experiment [1], in experiment [2], in [4], in experiment [15], in experiment [5] and in experiment [6] was inactive. The outcome in [9], in [10], in experiment [11], in [12], in experiment [13] and in experiment [18] was inactive. In addition, the result in experiment [14] was inactive. Further, the AC50 in experiment [7] is 33.1 µM (active).

The values are drawn from PubChem BioAssay (EPA / NIEHS).
